This is one part of a sample in which hits are shown more often than they occur.
RmlCD inh mix: RmlC/RmlD inhibition, mixture screen | actives 0.39% (n = 110,000) | AID 1532 | RmlC/RmlD coupled enzyme inhibition, 384-well mixture HTS | inhibition, % at 5.5 µM; in the data active = inhibition above about 30%, passing the limit was not always enough; inconclusive = no clear call, values can overlap the other calls
HIV RNase H inh: inhibitors of HIV-1 reverse transcriptase RNase H; RT-RNase H RNA/DNA duplex cleavage, fluorescence; actives 1.9% (n = 65,000); AID 565; inhibition, % at 10 µM; P04585; in the data active = inhibition above about 50%
RmlCD artifact: counter-screen for RmlC/RmlD inhibitors: fluorescence artifact; RmlC/RmlD assay fluorescence artifact counter-screen; calls only; actives 96% (n = 360); shares compounds with RmlCD inh mix; AID 1696; call rule not given here;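 also: compound alone with no enzyme and no substrates present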
Numbers stand for hits; 0 = inactive; ? = inconclusive; - = no result shown; + = active, no number.

SMILES	RmlCD inh mix	HIV RNase H inh	RmlCD artifact
O=C(NCc1ccco1)c1nn2c(C(F)(F)F)cc(-c3cccs3)nc2c1Br	0	-	-
CC(C)OC(=O)CC(=O)CSc1nc2c(cc1C#N)CCCCCC2	+	-	+
O=C1NC[C@H](Cc2ccccc2)N(CC2CCCCC2)C1=O	0	-	-
CC(C)C[C@H](NC(=O)c1nc[nH]c1C(=O)N1CCN(c2ccccc2)CC1)C(=O)OCc1ccccc1	0	-	-
COc1ccc([C@@H]2C[C@H](c3ccccc3)Oc3cc(C)cc(C)c32)cc1	0	-	-
CCOc1ccc(NC(=O)c2c(N)n(C)c(=O)[nH]c2=O)cc1	0	-	-
COc1ccccc1OC(=O)c1cc(Cl)nc2ccccc12	0	-	-
CC(C)CNC(=O)c1cccc(NC(=O)C2CCCO2)c1 (configuration not stated)	0	0	-
Nc1cccc(-c2nc3cc(S(=O)(=O)c4ccc5oc(-c6cccc(N)c6)nc5c4)ccc3o2)c1	46	-	+
O=C(Oc1ccc2c3c(c(=O)oc2c1)CCCC3)c1ccco1	110	0	+
COc1ccc(-c2onc3ccc(Cl)cc23)cc1OC	-	0	-
CN(C(=O)c1cccc(C#N)c1)c1nnc(-c2ccccn2)s1	36	0	+
COC(=O)c1ccc(CSc2nnnn2-c2ccc(C)cc2C)o1	0	0	-
CSc1ccc(/C=N/n2nnnc2N)cc1	69	0	+
CCO[C@@H]1OC(C(=O)NC2CC2)=C[C@H](c2coc3ccccc3c2=O)[C@H]1CCCO	0	-	-
COc1ccc(-n2nc3cc(C)c(NC(=O)c4cccnc4)cc3n2)cc1	-	0	-
COc1ccc(OC)c(-n2nnnc2SCC(=O)NCCc2ccccc2)c1	-	0	-
COc1ccc2cc(CN(Cc3cccnc3)Cc3nnnn3Cc3ccccc3)c(=O)[nH]c2c1	33	0	0
CCc1cc(=O)oc2cc(C)c(CN3CCCCC3)c(O)c12	0	0	-
Clc1ccccc1/C=N/c1cc(-c2ccccc2)nn1-c1ccccc1	0	-	-
CCOC(=O)Nc1nnc(CCc2ccccc2)s1	0	0	-
O=C(NCc1ccco1)c1cc(-c2ccccc2)nc2ccccc12	0	-	-
COC(=O)c1ccc(NC(=O)Cn2nc(-c3ccncc3)nc2SCC(=O)Nc2nccs2)cc1	0	-	-
C1=CC2c3ccccc3NC(c3ccncc3)C2C1 (configuration not stated)	0	0	-
O=c1oc(-c2ccco2)nc2ccccc12	0	0	-
CCOC(=O)CC(=O)CSc1nc2c(cc1C#N)CCCCCC2	64	0	+
CCCCCCn1c(SCC(=O)Nc2cc(C)on2)nc2ccccc2c1=O	0	0	-
CC(C)OC(=O)CC(=O)CSc1nc2c(cc1C#N)CCCC2	59	0	+

Bioassay records: PubChem BioAssay, several laboratories
